# USP17 block – inhibitors of human USP17 deubiquitinase; purified USP17, Ub-rhodamine cleavage fluorescence, 3 h; inhibition, % at 50 µM; 47,000 compounds, 6.5% hits
# USP28 block – inhibitors of human USP28 deubiquitinase. Q96RU2. purified USP28, Ub-rhodamine cleavage fluorescence, 30 min. inhibition, % at 25 µM. 47,000 compounds, 3% hits
# OTUD3 inh – blocks human OTUD3 ubiquitin-rhodamine cleavage | Q5T2D3 | purified OTUD3, Ub-rhodamine fluorescence, 2 h | inhibition, % at 25 µM | 47,000 compounds, 0.7% hits
# Target sequence (Q5T2D3 whole entry, looked up): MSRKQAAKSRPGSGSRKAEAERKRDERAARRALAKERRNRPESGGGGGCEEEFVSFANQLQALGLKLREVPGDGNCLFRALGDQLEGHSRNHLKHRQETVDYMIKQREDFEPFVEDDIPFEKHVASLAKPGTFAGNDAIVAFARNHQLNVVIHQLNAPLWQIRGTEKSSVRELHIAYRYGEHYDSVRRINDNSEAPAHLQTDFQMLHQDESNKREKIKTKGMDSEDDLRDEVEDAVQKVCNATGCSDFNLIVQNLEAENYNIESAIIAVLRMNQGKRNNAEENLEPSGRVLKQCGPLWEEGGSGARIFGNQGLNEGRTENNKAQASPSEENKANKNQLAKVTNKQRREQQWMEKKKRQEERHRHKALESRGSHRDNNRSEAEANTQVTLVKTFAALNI
# USP30 block – inhibitors of human USP30 deubiquitinase | AID 1645860 | 47,000 compounds, 5.3% hits | inhibition, % at 25 µM | purified USP30, Ub-rhodamine cleavage fluorescence
# USP8 block – human USP8 deubiquitinase inhibition; P40818; purified USP8, Ub-rhodamine cleavage fluorescence, 30 min; inhibition, % at 20 µM; 47,000 compounds, 4.2% hits
# * marks the source's active call; other numbers are inactive results. Rows were chosen to be rich in hits. Some 13% of all compounds tested hit in one or more screens of this group. Rule as the data show it: active = inhibition above about 30%; inactive = the rest.
SMILES,USP17 block,USP28 block,OTUD3 inh,USP30 block,USP8 block
N#Cc1ccccc1Cn1c(=O)n(Cc2ccc(C(=O)NC3CCCC3)cc2)c(=O)c2ccccc21,16,17,17,33*,13
COc1ccc(-c2cc(C(F)F)n3ncc(C(=O)N4CCN(Cc5ccccc5)CC4)c3n2)cc1,-1,0,1,-5,10
CCOC(=O)COc1nc(-c2cccs2)cc(C(F)(F)F)c1C#N,22,9,12,10,3
Cc1cccc(CNc2cc(-n3ccnc3)ncn2)c1,9,28,5,3,11
COc1cccc(CN2CCN(c3ccc(F)cc3)C2=O)c1,-4,40*,-2,6,-4
C/C1=C\CC(=O)OC23C(=O)NC(Cc4ccccc4)C2C(C)C2(C)OC2C3/C=C/CC(C)C1=O (configuration not stated),-17,-23,-22,-8,-18
FC(F)(F)c1ccc(Nc2nnnc3ccccc23)cc1,-8,-9,0,-34,64*
CC(=O)c1cc(-c2ccc(F)cc2)n(CC(=O)NCc2ccc(N(C)C)cc2)c1C,-8,-5,-23,-109,1
Cc1nc(-c2ccc(C(=O)NCc3ccc(F)cc3)cc2)cs1,52*,10,2,11,25
O=C1NCC2(C/C=C/CCOc3ccccc31)CCN(C(=O)c1ccnc(N3CCCC3)c1)CC2,95*,72*,42*,88*,7
c1ccc(-c2onc3c2CCCC3)cc1,9,35*,10,17,10
COc1cccc(NC(=O)Cn2cnc3c(c(C)c(C)n3-c3ccccc3)c2=O)c1,1,21,0,9,20
Nc1nnc(-c2cc(-c3ccc4c(c3)OCO4)on2)o1,2,-6,-11,-68,54*
CCc1nc(-c2cccc(NC(=O)c3ccccc3F)c2)no1,6,36*,-2,3,5
CN1CCN(C(=O)C2CCCN(S(=O)(=O)c3ccc(N4CCCC4=O)cc3)C2)CC1 (configuration not stated),2,4,0,2,0
O=C(O)Cn1cc(C(=O)C2CC2)c2ccccc21,3,-10,-4,-14,0
O=C1CCSc2ccc(S(=O)(=O)CCC(=O)N3CCc4ccccc4C3)cc2N1,39*,17,10,13,-1
O=C(Cn1cc(C(=O)C2CC2)c2ccccc21)NCCOc1ccc(Cl)cc1,20,12,13,27,32*
Cc1cc(F)ccc1N1C(=O)CN(S(C)(=O)=O)CC1(C)C(=O)NC1CCCCC1 (configuration not stated),-2,-7,0,0,-3
Cc1ccc(N2C(=O)N(CC(=O)Nc3ccc4c(c3)OCCO4)C(=O)C2C)cc1 (configuration not stated),0,29,5,8,7
CC(C)c1cc(NCc2ccccc2)n2nc(-c3cccnc3)nc2n1,27,20,9,55*,14
CN(C(=O)c1ccc(C(=O)c2ccccc2)cc1)c1nnc(C23CC4CC(CC(C4)C2)C3)s1,18,21,16,33*,22
Fc1ccc(C(CCNCc2ccccc2F)c2ccco2)cc1 (configuration not stated),1,23,15,-23,16
CN(C)C1CCN(C(=O)c2cc(-c3cnc(-c4cccc(F)c4)nc3)cn2C)C1 (configuration not stated),-23,-13,-9,-34,-3
Cc1ccc(-c2nn(-c3ccc(F)cc3)c3c2cnc2cc4c(cc23)OCCO4)cc1,5,0,5,-23,14
Cc1ccccc1Cc1nc(-c2ccc(=O)[nH]c2)no1,3,84*,8,-1,-64
Cc1ccc(O)c(-c2cc(C(=O)Nc3ccccc3Cl)[nH]n2)c1,68*,6,-7,27,5
Cc1ccccc1-c1cc2n(n1)CCC(=O)N2,8,2,5,0,4
CN1C(=O)COc2cc(-c3noc(C(=O)NCc4ccccc4)n3)ccc21,44*,7,15,19,10
